The values that follow come from PubChem BioAssay.

Activity calls are given as the source filed them. Unless noted, the rule behind the calls is not given here.

Experiment [1] concerns Wnt5a (protein binding on small-molecule microarray). Description: Wnt5a binders on small-molecule microarray, primary screen, biophysical, 635/667 nm fluorescence (AID 1142).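 Note: fluorescence read at 667 nm with signal to noise per printed feature.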 Conditions: 635 nm fluorescence, higher = more signal.
Experiment [2] in a line: cell viability in Huh7 cells, primary screen, cytotoxicity control for HCV replication inhibitor project, CellTiter-Glo luminescence, basal, 48 h (AID 1143).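 Note: Huh7 hepatoma cells carrying a hepatitis C replication reporter with no stimulus; test concentration not given here.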 Conditions: Huh7 HCV replicon, higher = more signal, called active from +8 up or from −8 down.
Experiment [3] is described as follows: P. aeruginosa biofilm formation inhibitors, primary screen, PAO1 strain, BacTiter-Glo luminescence, LB-PBS (AID 1144). The note with it: 12 h, higher = more signal.
Experiment [4] is described as follows: CREB reporter modulators without forskolin, primary screen, cell-based, PC12, CRE-LacZ reporter, unstimulated (AID 1145). Conditions: no forskolin, luminescence, 4.5 h, higher = more signal, called active from +8 up or from −8 down.
Experiment [5] can be described thus: CREB reporter modulators under forskolin, primary screen, cell-based, PC12, CRE-LacZ reporter, forskolin-stimulated (AID 1146).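 Note: PC12 cells with 6xCRE LacZ reporter stimulated by forskolin 10 µM; beta-galactosidase reporter signal reflecting CREB driven transcription.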 Conditions: luminescence, 4.5 h, higher = more signal, called active from +8 up or from −8 down.
The target of experiment [6] is Streptavidin (Streptomyces avidinii) (UniProt P22629). Briefly: streptavidin binders on small-molecule microarray, primary screen, artefact control for SMM compound annotation, biophysical, 635/667 nm fluorescence (AID 1147).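 Note: signal reflects streptavidin binding to arrayed compounds as a control protein.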 The note with it: streptavidin binding, higher = more signal.
Sequence of Streptavidin (Streptomyces avidinii) (P22629 whole entry, looked up): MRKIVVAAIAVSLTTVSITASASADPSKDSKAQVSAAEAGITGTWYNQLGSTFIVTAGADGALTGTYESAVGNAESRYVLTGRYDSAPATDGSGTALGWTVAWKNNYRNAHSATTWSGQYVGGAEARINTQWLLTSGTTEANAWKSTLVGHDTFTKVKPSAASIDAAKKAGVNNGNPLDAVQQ
Experiment [7] in a line: small-molecule binders of probe aInhba, primary screen, biochemical, small-molecule microarray, 635/667 nm fluorescence (AID 1148).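 Note: score merges 667nm spot fluorescence with signal-to-noise for antibody binding to printed compounds.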 The note with it: higher = more signal.
For experiment [8], the target named is Torsin-1A (Homo sapiens) (UniProt O14656). Briefly: torsin A binders from cell lysate, primary screen, small-molecule microarray, wild-type, 635/667 nm (AID 1149). The note with it: COS7 hTOR1A-WT lysate, 635 nm fluorescence, higher = more signal.
Sequence of Torsin-1A (Homo sapiens) (O14656 whole entry, looked up): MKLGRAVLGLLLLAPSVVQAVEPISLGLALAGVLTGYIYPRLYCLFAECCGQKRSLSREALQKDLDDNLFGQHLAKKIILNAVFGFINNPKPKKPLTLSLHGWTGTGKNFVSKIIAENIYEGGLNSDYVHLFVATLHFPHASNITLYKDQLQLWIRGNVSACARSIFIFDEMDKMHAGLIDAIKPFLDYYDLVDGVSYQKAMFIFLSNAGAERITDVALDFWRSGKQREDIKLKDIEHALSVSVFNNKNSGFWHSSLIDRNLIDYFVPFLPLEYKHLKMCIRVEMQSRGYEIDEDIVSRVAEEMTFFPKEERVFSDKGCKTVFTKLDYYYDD
For experiment [9] the target is unchanged. Description: small-molecule binders of mutant TOR1A in lysate, primary screen, cell lysate, small-molecule microarray, COS7 lysate, 635/667 nm fluorescence (AID 1150).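 Note: score pools 667 nm emission and signal to noise measuring lysate protein binding.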 The note with it: COS7 hTOR1A mutant lysate, 635 nm fluorescence, higher = more signal.
For experiment [10], the system named is Sonic hedgehog protein (Shh). Description: small-molecule binders of Shh protein, primary screen, biochemical, small-molecule microarray, 635/667 nm fluorescence (AID 1151).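 Note: Shh protein binding to compounds spotted on small-molecule microarray slides; score combines spot fluorescence intensity with signal-to-noise across triplicate slides.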 The note with it: small-molecule microarray binding, 635 nm fluorescence; higher = more signal.
The nature of experiment [11]: E. coli DRC41 culture turbidity changes, primary screen, E. coli filamentation inducer project, strain DRC41, OD650, 48 h (AID 1152).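 Note: E. coli MC1000 strain DRC41 lacking acrAB efflux pump and sulA.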 The note with it: E. coli DRC41 (acrAB sulA), higher = more signal, called active from +8 up or from −8 down.
Experiment [12] can be described thus: small-molecule binders of probe aLefty1, primary screen, biochemical, small-molecule microarray, 635/667 nm fluorescence (AID 1153).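 Note: score merges spot fluorescence with signal-to-noise ratio from the scanned slide images.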 Conditions: higher = more signal.
Experiment [13] can be described thus: PSAC antagonists in infected red cells, primary screen, cell-based, P. falciparum Indochina, OD700, 1 h (AID 1154). Conditions: P. falciparum Indochina infected RBC osmotic lysis, higher = more signal, called active from +8 up or from −8 down.
Experiment [14] in a line: PSAC antagonists in infected red cells, primary screen, cell-based, P. falciparum Indochina, OD700, 2 h (AID 1155).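 Note: lysis reports solute entry through the parasite surface anion channel PSAC; channel blockers reduce lysis of infected cells.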 Conditions: P. falciparum Indochina infected erythrocytes, osmotic lysis OD700; higher = more signal, called active from +8 up or from −8 down.
Experiment [15] can be described thus: osmotic lysis modulators in infected erythrocytes, primary screen, PSAC antagonist project, cell-based, P. falciparum Indochina, OD700, 3 h (AID 1156). The note with it: higher = more signal, called active from +8 up or from −8 down.
Experiment [16] can be described thus: PSAC antagonists in infected red cells, primary screen, cell-based, P. falciparum Indochina, OD700, 18 h (AID 1157). The note with it: P. falciparum Indochina infected erythrocytes, osmotic lysis OD700, 18 h; higher = more signal, called active from +8 up or from −8 down.
Experiment [17] can be described thus: modulators of S6 phosphorylation in cells, primary screen, cell-based, A549, cytoblot, luminescence, serum-stimulated (AID 1158).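 Note: serum-stimulated A549 lung adenocarcinoma cells; signal is phosphorylated S6 detected by cytoblot immunostaining with HRP secondary.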 Conditions: A549 phospho-S6 cytoblot, 5 h, higher = more signal.
The target of experiment [18] is NADPH oxidase 2 (Homo sapiens) (UniProt P04839). Briefly: NOX2-dependent H2O2 signal modulators, primary screen, NOX inhibitor project, cell-based, HEK293-NOX2, PMA-stimulated, Amplex Red fluorescence (AID 1159). Note: test concentration not given here. Conditions: 45 min, higher = more signal, called active from +8 up or from −8 down.
Sequence of NADPH oxidase 2 (Homo sapiens) (P04839 whole entry, looked up): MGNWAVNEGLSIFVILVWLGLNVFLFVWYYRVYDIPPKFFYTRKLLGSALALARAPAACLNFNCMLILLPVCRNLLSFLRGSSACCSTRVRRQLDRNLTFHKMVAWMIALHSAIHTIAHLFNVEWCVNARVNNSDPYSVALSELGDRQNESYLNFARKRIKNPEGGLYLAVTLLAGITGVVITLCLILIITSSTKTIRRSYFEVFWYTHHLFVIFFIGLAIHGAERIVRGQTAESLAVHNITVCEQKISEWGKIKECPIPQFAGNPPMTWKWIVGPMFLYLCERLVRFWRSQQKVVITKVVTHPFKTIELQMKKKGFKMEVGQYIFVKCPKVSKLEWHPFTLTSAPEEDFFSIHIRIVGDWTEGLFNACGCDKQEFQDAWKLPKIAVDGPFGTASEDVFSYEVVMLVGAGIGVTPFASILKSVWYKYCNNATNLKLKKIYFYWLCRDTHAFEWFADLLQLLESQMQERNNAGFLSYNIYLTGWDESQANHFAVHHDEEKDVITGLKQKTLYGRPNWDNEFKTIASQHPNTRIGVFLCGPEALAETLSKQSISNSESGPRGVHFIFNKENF
The target of experiment [19] is NADPH oxidase 4 (Homo sapiens) (UniProt Q9NPH5). Briefly: NOX4-dependent H2O2 signal modulators, primary screen, NOX inhibitor project, cell-based, HEK293-NOX4, tetracycline-induced, Amplex Red fluorescence (AID 1160). The note with it: 45 min, higher = more signal, called active from +8 up or from −8 down.
Sequence of NADPH oxidase 4 (Homo sapiens) (Q9NPH5 whole entry, looked up): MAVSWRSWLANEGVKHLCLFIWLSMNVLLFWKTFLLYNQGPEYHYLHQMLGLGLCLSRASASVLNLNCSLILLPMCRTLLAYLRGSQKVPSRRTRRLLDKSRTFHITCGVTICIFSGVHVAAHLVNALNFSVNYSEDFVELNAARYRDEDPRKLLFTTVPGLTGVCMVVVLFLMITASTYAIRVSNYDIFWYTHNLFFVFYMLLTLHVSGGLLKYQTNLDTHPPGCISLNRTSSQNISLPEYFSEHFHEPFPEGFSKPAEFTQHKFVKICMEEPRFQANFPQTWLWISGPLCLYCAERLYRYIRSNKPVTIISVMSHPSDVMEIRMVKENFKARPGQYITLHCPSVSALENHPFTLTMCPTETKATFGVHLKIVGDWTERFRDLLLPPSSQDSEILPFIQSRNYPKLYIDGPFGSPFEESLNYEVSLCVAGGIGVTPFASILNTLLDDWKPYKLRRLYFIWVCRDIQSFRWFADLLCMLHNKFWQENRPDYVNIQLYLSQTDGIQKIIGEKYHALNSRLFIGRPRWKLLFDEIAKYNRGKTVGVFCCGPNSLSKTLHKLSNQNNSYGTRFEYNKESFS
Experiment [20] addresses NADPH oxidase 5 (Homo sapiens) (UniProt Q96PH1). Briefly: NOX5-dependent H2O2 signal modulators, primary screen, NOX inhibitor project, cell-based, HEK293-NOX5, Amplex Red fluorescence (AID 1161). The note with it: HEK293-NOX5, ionomycin, 45 min, higher = more signal.

Sequence of NADPH oxidase 5 (Homo sapiens) (Q96PH1 whole entry, looked up): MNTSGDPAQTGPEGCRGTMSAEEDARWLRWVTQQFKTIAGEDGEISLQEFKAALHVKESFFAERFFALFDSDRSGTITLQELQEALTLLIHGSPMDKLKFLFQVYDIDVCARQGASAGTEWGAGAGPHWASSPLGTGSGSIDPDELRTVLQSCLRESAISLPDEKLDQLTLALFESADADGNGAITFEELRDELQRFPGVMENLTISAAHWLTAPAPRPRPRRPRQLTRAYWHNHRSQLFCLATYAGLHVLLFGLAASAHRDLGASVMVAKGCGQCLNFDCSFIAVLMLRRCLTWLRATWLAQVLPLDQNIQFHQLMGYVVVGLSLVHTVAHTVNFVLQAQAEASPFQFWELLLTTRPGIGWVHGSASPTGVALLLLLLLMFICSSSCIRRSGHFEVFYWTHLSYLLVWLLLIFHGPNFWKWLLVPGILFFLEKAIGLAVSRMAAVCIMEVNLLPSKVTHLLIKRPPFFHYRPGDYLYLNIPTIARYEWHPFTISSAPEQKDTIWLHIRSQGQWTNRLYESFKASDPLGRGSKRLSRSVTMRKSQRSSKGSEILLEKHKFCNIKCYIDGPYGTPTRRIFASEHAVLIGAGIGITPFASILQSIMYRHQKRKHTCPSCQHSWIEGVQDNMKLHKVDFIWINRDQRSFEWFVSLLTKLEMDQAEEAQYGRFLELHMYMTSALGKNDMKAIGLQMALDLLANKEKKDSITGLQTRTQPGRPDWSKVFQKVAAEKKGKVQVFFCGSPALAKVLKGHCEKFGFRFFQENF

As for `C[N+](C)(C)CCCCCCNC(=O)[C@H]1C[C@H]2C(=O)N[C@@H](Cc3ccccc3)C(=O)N2[C@H]1c1ccc(O)cc1`, the composite z-score in experiment [1] was 0.121; in [6], -0.215; in experiment [7], -0.0695; with Torsin-1A (Homo sapiens) [8], 0.561; with Torsin-1A (Homo sapiens) [9] it was 0.313; in experiment [10], 1.94. Besides, the composite z-score in experiment [12] is -0.0475. For the same compound, the z-score was -0.56 (inactive) in [2]; 0.271 (inactive) in experiment [3]; -1.08 (inactive) in [4]; -0.227 (inactive) in experiment [5]; 0.796 (inactive) in [11]; 6.4 (inactive) in [13]. Further, the z-score was 1.3 (inactive) in experiment [14]; -0.194 (inactive) in [15]; 0.374 (inactive) in experiment [16]; -0.0246 in experiment [17]; 0.847 (inactive) in experiment [18]; 1.13 (inactive) in [19]. The same compound returned a z-score in experiment [20] of -0.0901.
Consider `CCOC(=O)C[C@H]1[C@H](OC(=O)c2cc3ccccc3oc2=O)[C@@H](NC(=O)c2ccc(-c3ccccc3)cc2)c2cc(OCCCO)ccc2N1C(=O)c1ccc2ccccc2n1`, for which the composite z-score is 0.355 in [1]; 0.207 in experiment [6]; 0.166 in experiment [7]; 0.626 with Torsin-1A (Homo sapiens) [8]; 0.572 with Torsin-1A (Homo sapiens) [9]; 1.84 in [10]. Besides, the composite z-score in experiment [12] worked out at 0.132. Besides, the z-score in experiment [2] is -0.168 (inactive); in experiment [3], -1.1 (inactive); in [4], 1.03 (inactive); in experiment [5] it was 0.644 (inactive); in experiment [11] it was -0.216 (inactive); in experiment [13], 3.37 (inactive). The z-score was 1.07 (inactive) in experiment [14]; 0.723 (inactive) in experiment [15]; 0.523 (inactive) in [16]; -0.577 in experiment [17]; 0.858 (inactive) in experiment [18]; 0.688 (inactive) in experiment [19]. In experiment [20], this compound came in with a z-score of 1.11.
As to `CO[C@H]1O[C@H](CO)[C@@H](OC(=O)Nc2ccccc2-c2ccccc2)[C@H](OC(=O)Nc2ccc3c(c2)OCO3)[C@H]1OC(=O)Nc1ccc2c(c1)OCO2`, the composite z-score in [1] was 0.35; in experiment [6], 0.144; in experiment [7], 0.271; with Torsin-1A (Homo sapiens) [8] it was 0.5; with Torsin-1A (Homo sapiens) [9], 0.723; in experiment [10], 1.42. This compound also displayed a composite z-score in [12] of 0.809. The z-score in [2] was -1.48 (inactive); in experiment [3], -0.158 (inactive); in experiment [4], 0.792 (inactive); in experiment [5], -0.97 (inactive); in experiment [11] it was 1.27 (inactive); in experiment [13], 6.03 (inactive). Moreover, the z-score in experiment [14] was 1.08 (inactive); in [15], 0.52 (inactive); in experiment [16], 0.666 (inactive); in [17] it was -0.0053; in [18], -2.21 (inactive); in [19] it was -1.18 (inactive). In [20], the z-score is -2.42.
For `COC(=O)Cn1c(C(=O)N(C)C)cc2c1C[C@H]1CN(C(=O)c3ccccc3)[C@@](Cc3ccc(F)cc3)(C(=O)OC)[C@@H]21`, the composite z-score was 0.398 in experiment [1]; 0.124 in experiment [6]; 0.382 in experiment [7]; 0.245 with Torsin-1A (Homo sapiens) [8]; -0.068 with Torsin-1A (Homo sapiens) [9]; -0.238 in experiment [10]. This compound had a composite z-score in experiment [12] of 0.523. In addition, the z-score is -0.725 (inactive) in experiment [2]; -0.625 (inactive) in [3]; 0.207 (inactive) in [4]; -0.106 (inactive) in [5]; -1.25 (inactive) in experiment [11]; 0.628 (inactive) in experiment [13]. The z-score in experiment [14] is 0.238 (inactive); in experiment [15], 0.13 (inactive); in [16], 0.52 (inactive); in [17] it was -0.38; in experiment [18], 0.174 (inactive); in experiment [19], -0.765 (inactive). In experiment [20], this compound had a z-score of -1.26.
